# Results from PubChem BioAssay (NCATS).
# Inconclusive results are not listed. Unmarked numbers belong to inactive results. Calls of active or inactive are those of the source. Unless noted, calls follow the shape of the dose curve; as a rule, active = well fitted inhibition curve with a large enough effect; inconclusive = small, poorly fitted or top-dose-only effect, or effect the other way; inactive = flat fitted curve, though single readings scatter.
# Key:
# [1] = biological target: ATP-dependent 6-phosphofructokinase (Trypanosoma brucei brucei) (UniProt O15648); assay: qHTS Assay to Find Inhibitors of T. brucei phosphofructokinase: hit validation (AID 492961);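 also: luminescence reports ADP formed as PFK phosphorylates fructose-6-phosphate with ATP; series mostly up to about 51 µM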
# In short: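 Inhibition of parasite PFK is measured as reduced ADP formation, quantified via luciferase after ATP depletion. Assay used 0.1 mM ATP, 0.5 mM F6P, 1.25 nM enzyme, 45 min incubation.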
# [2] = qHTS Assay for Identification of Small Molecule Inducers of Hypoxia Response (AID 2120; active = well fitted curve in the direction sought with a large enough effect in the signal ratio, with a control signal flat, not every such curve was filed as active; the % refers to the signal ratio)
# In short: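 HRE-bla ME-180, 2500 cells/well, 0.5% dialyzed FBS medium; cpd titration, 17 h 37 degrees C; CCF4 2.5 h RT; Ex 405, Em 460/530 ratio -> %Activity, AC50.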
# Chain of ATP-dependent 6-phosphofructokinase (Trypanosoma brucei brucei) (O15648 whole entry, looked up): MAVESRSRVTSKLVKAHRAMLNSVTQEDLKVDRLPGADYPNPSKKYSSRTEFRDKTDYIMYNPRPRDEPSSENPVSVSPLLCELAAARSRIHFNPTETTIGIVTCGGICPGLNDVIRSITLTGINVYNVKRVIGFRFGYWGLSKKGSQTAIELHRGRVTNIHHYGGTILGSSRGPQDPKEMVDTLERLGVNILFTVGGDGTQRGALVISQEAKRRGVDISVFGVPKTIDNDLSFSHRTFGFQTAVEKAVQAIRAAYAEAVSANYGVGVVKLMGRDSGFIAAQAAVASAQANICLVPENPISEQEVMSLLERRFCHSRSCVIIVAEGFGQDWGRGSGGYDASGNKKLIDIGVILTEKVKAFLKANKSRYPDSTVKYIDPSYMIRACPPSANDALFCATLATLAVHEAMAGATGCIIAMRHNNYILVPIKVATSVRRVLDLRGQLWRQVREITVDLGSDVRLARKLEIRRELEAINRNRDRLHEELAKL
Compound,outcome [1],outcome [2]
Cc1cc(-n2nc3ccc(Cl)cc3n2)c(O)c(C(C)(C)C)c1,inactive,–
Cc1[nH]c(C)c(Cl)c(=O)c1Cl,inactive,–
Cc1cc(C)nc(NS(=O)(=O)c2ccc(N)cc2)n1,–,inactive
CCCCCCCCCCCCCCCCCCO,inactive,–
Cc1cc(=O)[nH]c(=S)[nH]1,inactive,inactive
CC(O)CCCCn1c(=O)c2c(ncn2C)n(C)c1=O (centres undefined),inactive,–
CCCC(O)C(CC)CO (centres undefined),inactive,inactive
CCCCCC(N)=O,inactive,inactive
CCN(CC)CCOC(=O)C(c1ccccc1)c1ccccc1,inactive,–
O=C1c2cccc(O)c2C(=O)c2c(O)cccc21,inactive,inactive
C=CCNC(N)=S,inactive,inactive
CCOC(=O)[C@H](CCc1ccccc1)N[C@@H](C)C(=O)N1CCC[C@H]1C(=O)O,inactive,–
OC[C@@H](O)[C@@H](O)[C@H](O)[C@H](O)CO,inactive,–
Cc1cc(C)c(NC(=O)CN(CC(=O)O)CC(=O)O)c(C)c1Br,inactive,–
CCCCCCCCCCCCCCCCC(C(=O)O)C(O)(CC(=O)O)C(=O)O (centres undefined),inactive,–
CCc1cccc(CC)c1NC(=O)CN(CC(=O)O)CC(=O)O,inactive,–
O=C(Cn1ccnc1[N+](=O)[O-])NCc1ccccc1,inactive,–
CNCc1ccccc1,inactive,–
O=C(O)CNC(=O)c1ccccc1I,inactive,–
NC(=O)CCCCC1CCSS1 (centres undefined),inactive,–
CCCOC(=O)c1ccc(N)cc1,inactive,–
O=C1c2ccccc2C(=O)C1c1ccc(Br)cc1,inactive,–
CC[N+](C)(CC)CCOC(=O)C1c2ccccc2Oc2ccccc21,inactive,–
CC(=O)Oc1cccc(C)c1,inactive,–
CC(=O)N(CC(O)CO)c1c(I)c(C(=O)NCC(O)CO)c(I)c(C(=O)NCC(O)CO)c1I (centres undefined),inactive,–

Compound,outcome [1],outcome [2]
COc1ccc2cc(CCC(C)=O)ccc2c1,inactive,–
C[C@@H]1CCC[C@H](C)N1,inactive,–
COC(=O)c1ccc(O)cc1,inactive,–
COc1ccc(NS(=O)(=O)c2ccc(N)cc2)nn1,inactive,–
CN(C(=O)c1c(O)c2ccccc2n(C)c1=O)c1ccccc1,inactive,–
NC(=O)CC[C@@H](N)C(=O)O,inactive,–
Cc1c(C)c2c(c(C)c1OC(=O)c1cccnc1)CC[C@@](C)(CCC[C@H](C)CCC[C@H](C)CCCC(C)C)O2,inactive,–
Cc1ccc(S(=O)(=O)NC(=O)NC2CCCCC2)cc1,inactive,–
Cc1cccc(C(=O)O)c1O,inactive,–
NC(N)=NCCN1CCCCCCC1,inactive,–
O=C(O)COC(=O)Cc1ccccc1Nc1c(Cl)cccc1Cl,inactive,–
Cc1ccc(S(=O)(=O)NC(=O)NC2CCCCCCC2)cc1,inactive,–
CC(C)CCOC(=O)c1ccc(N(C)C)cc1,inactive,–
O=C1CC[C@@H](C(=O)O)N1,inactive,–
NNc1nnc(NN)c2ccccc12,inactive,–
CCN(CC)S(=O)(=O)c1ccc(C(=O)O)cc1,inactive,–
CCS(=O)(=O)CCn1c([N+](=O)[O-])cnc1C,inactive,–
O=C(CN1CCNCC1)NC1CCCCC1,inactive,–
Cc1ccc(C(C)C)c(O)c1,inactive,–
CCOc1cc(NC(C)=O)ccc1C(=O)OC,inactive,–
COC(=O)c1cccnc1,inactive,–
O=C(O)c1cc(=O)c2ccccc2o1,inactive,–
Cc1onc(-c2ccccc2)c1-c1ccc(S(N)(=O)=O)cc1,inactive,–
Cc1c(I)c(=O)n(-c2ccccc2)n1C,inactive,–
